Molecules are shown by their SMILES. The campaign covered roughly 4,000 compounds. About 350 (8.8%) were called active.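 Rule for the calls: active = calcium fluorescence ratio at least three times the spread of buffer wells, meaning a non-specific response in parental cells; inactive = the rest.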 Only a selection was taken, and actives are over-represented in it overall.

The assay can be described thus: calcium response in parental HEK293 cells, primary screen, counter-screen for MrgX1 agonist project, cell-based, Fluo-4 calcium flux, duplicate, agonist mode (AID 624115). The note with it: parental HEK293, Fluo-4 calcium fluorescence (FDSS), at 10 µM; hits give high values.
For the compound `CCCCC(=O)N/N=C/c1c(O)n(CC)c(=S)n(CC)c1=O`, the fluorescence ratio F(max-min)/F0 is 78.9 (active).
As to `COc1ccc(S(=O)(=O)NCc2ccc(C(=O)N3CCC4(CC3)OCCO4)cc2)cc1`, the fluorescence ratio F(max-min)/F0 entry was “inactive”.
Take `CCCCCn1c(=O)c(C(=O)NCc2ccccc2)c(O)c2ccccc21`: the fluorescence ratio F(max-min)/F0 entry was “inactive”.
As to `C=CCN1C(=O)C2(C(C(=O)OCC)=C(N)Oc3c2c(=O)oc2ccccc32)c2ccccc21` (stereo not given), the fluorescence ratio F(max-min)/F0 entry is “inactive”.
For `O=C(CCN1CCCCC1)NCC(=O)Nc1ccc(Br)cc1C(=O)c1ccccc1`, the fluorescence ratio F(max-min)/F0 entry was “inactive”.

Source of the values: PubChem BioAssay AID624115 (Johns Hopkins Ion Channel Center, 2012).
